# Bioassay records: PubChem, National Center for Advancing Translational Sciences (NCATS)
# PI4K2A block – blocks human PI4K2A kinase activity; AID 1346378; activity change, negative = inhibition, % at 76.9 µM; purified PI4K2A, ADP-Glo luminescence, 1 h; hits give low values; Q9BTU6; 0.13% of 420,000 active; in the data active = activity change below about -50%; inconclusive = mostly about -30% to -49%;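 note: -100% = wells without enzyme as full effect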
#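 Compounds are screened against recombinant PI4K2A using PI as substrate and ATP, the latter dispensed at 300 microM. Reactions run one hour at ambient temperature before ADP-Glo detection; full inhibition defined by wells lacking enzyme.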
# Tb PFK block – blocks T. brucei phosphofructokinase. 0.17% of 330,000 active. O15648. Potency, µM (highest dose often 57.5 µM), without a hit: at the top dose activity, negative = inhibition, most hits filed as inhibitors. T. brucei PFK, ADP-Glo luminescence. AID 485367;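 note: potency is the fitted concentration of half-maximal effect; 0% = uninhibited 1x PFK enzyme wells and -100% = no-enzyme wells; nearly all actives have a fitted effect of over 60% in size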
#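 ADP-Glo luminescence quantified ADP after 45 min at room temperature, with 1.25 nM T. brucei PFK, 0.1 mM ATP and 0.5 mM fructose-6-phosphate in pH 8.0 TEA buffer. qHTS titrations up to 57 µM; curves classified by quality.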
# APEX1 inh – inhibitors of human APE1 endonuclease. P27695. recombinant APE1, TAMRA/BHQ-2 abasic DNA cleavage fluorescence. Potency, µM (highest dose often 65.8 µM), for the others: top-dose activity change, negative = inhibition, usual class: inhibitors. 0.35% of 350,000 active. AID 2517;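 note: potency is the fitted concentration of half-maximal effect; plate controls were vehicle for no effect and reference inhibitor for full effect; nearly all actives have a fitted effect of over 55% in size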
# Target sequence (P27695 whole entry, looked up): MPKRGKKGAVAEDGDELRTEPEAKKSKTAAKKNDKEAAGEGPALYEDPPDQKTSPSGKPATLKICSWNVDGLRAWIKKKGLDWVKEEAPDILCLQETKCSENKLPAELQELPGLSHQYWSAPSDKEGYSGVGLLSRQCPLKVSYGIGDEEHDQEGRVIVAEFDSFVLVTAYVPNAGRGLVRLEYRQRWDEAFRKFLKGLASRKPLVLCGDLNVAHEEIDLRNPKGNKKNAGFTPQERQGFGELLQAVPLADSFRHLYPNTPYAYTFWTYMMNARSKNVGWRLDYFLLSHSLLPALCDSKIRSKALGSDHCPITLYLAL
#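 Readout is kinetic fluorescence (ex 525, em 598 nm) from cleavage of 50 nM TAMRA/BHQ-2 THF abasic duplex by 0.75 nM APE1, compound added 15 min beforehand at RT.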
# Tb PGK inh – T. brucei PGK inhibition; P07378; PGK/GAPDH coupled, Kinase-Glo luminescence, 60 min; Potency, µM (doses to about 57.5 µM), inactives show at the top dose activity change, negative = inhibition, usual class: inhibitors; 0.043% of 380,000 active; AID 602233; note: potency is the fitted concentration of half-maximal effect; nearly all actives have a fitted effect of over 60% in size
#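 Recombinant glycosomal PGK reaction used 1,3-bisphosphoglycerate generated in-well by GAPDH (100nM final) in 100mM TEA pH 7.6, 5mM MgCl2, 0.01% Tween-20. After 60 minutes at room temperature, ATP was read by Kinase-Glo Plus luminescence end-point.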
# TDP1 block – TDP1 (human) enzyme inhibition; Q9NUW8; 0.28% of 350,000 active; Potency, µM (series often up to 130 µM), without a hit: top-dose activity change, negative = inhibition, actives largely listed as inhibitors; AID 485290; recombinant TDP1, AlphaScreen DNA substrate cleavage; note: potency is the fitted concentration of half-maximal effect; nearly all actives have a fitted effect of over 40% in size
#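 Tdp1 1 nM final; 15 min RT w/ cpd; substrate 15 nM, 5 min; beads 10 ug/ml, 10 min; AlphaScreen read. Neg ctrl: no enzyme.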
# FEN1 inhibitor – inhibitors of human flap endonuclease 1; 0.35% of 390,000 active; P39748; Recombinant FEN1 flap cleavage, fluorescence, 15 min; Potency, µM (highest dose often 114 µM), for the others: at the highest dose activity change, negative = inhibition, hits mostly inhibitors; note: potency is the fitted concentration of half-maximal effect; nearly all actives have a fitted effect of over 65% in size
# Target sequence (P39748 whole entry, looked up): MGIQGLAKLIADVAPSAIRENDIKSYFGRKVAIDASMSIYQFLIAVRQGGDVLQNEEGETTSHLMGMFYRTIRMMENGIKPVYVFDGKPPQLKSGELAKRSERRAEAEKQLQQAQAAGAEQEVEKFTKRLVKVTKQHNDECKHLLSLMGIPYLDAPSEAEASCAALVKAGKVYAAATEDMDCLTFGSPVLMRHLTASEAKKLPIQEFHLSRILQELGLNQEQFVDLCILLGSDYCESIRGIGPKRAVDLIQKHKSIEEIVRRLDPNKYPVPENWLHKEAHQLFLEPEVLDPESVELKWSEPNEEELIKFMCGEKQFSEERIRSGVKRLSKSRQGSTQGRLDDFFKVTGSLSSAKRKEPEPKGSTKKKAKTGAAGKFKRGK
#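 Quantitative HTS format: each compound was titrated, incubated with 10 nM nuclease for 15 min at room temperature, then challenged with flap substrate at 50 nM final. Signal change over 15 min gave concentration–effect curves.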
# Starred values were filed as active, the others as inactive; i = inactive; ? = inconclusive; nt = no result given; [ ] = remark or other dose. An excerpt weighted towards active compounds, which were near 0.8% of everything screened. Unless noted, calls come from the whole dose curve; as a rule, active = well fitted curve in the direction sought with a large enough effect; inconclusive = small, poorly fitted or top-dose-only effect, or another doubt; inactive = no such curve, though single readings can be large; an effect the other way counts as inactive or inconclusive. Unless noted, % is set by controls: 0 for no effect and ±100 for the full control effect.
SMILES,PI4K2A block,Tb PFK block,APEX1 inh,Tb PGK inh,TDP1 block,FEN1 inhibitor
COc1cc2c(NC3CCN(C)CC3)nc(N3CCCN(C)CC3)nc2cc1OCCOCCN1CCCC1,nt,nt,nt,nt,nt,20µM*
O=C(Nc1ccc2nc(-c3ccco3)c(-c3ccco3)nc2c1)N1CCCC1,nt,nt,nt,nt,7.1µM*,11µM*
COc1cccc2sc3cc(C#Cc4ccccn4)ccc3c(=O)c12,-24,10%,-7%,-7%,45µM*,-28%
O=C1c2ccccc2C(=O)N1c1ncccc1O,nt,nt,nt,nt,0%,nt
COCCOCC(OC)OC,-5,nt,nt,nt,nt,nt
COc1ccc(OC)c(N/C=C/C(=O)c2ccccc2)c1,-52*,-13%,-11%,?,nt,-18%
CC1=C(C#N)C(=O)N(C2CCS(=O)(=O)C2)C(=O)/C1=C\c1ccco1 (configuration not stated),nt,15µM*,1.6µM*,nt,nt,nt
Cc1cn([C@@H]2O[C@H](CO)[C@@H](O)[C@H]2F)c(=O)[nH]c1=O,1,nt,nt,nt,nt,nt
CCCCOC(=O)CCCCCCCCC(=O)OCCCC,-3,nt,nt,nt,nt,nt
CCOc1ccc(OCCC(=O)OCC(=O)N2CCN(S(=O)(=O)c3ccc(Cl)cc3)CC2)cc1,-2,-1%,?,-16%,25µM*,-6%
CC(=O)N1CCc2cc(Br)cc(S(=O)(=O)N3CCC(C(=O)Nc4ccc(C(C)C)cc4)CC3)c21,-3,nt,nt,-12%,4%,89µM*
CC1=NN(c2ccc(C)cc2)C(=O)/C1=C\C=C\c1ccccc1,1,0%,11%,-2%,1%,1%
COCCn1c(SCC(=O)Nc2ccccc2OC)nc2c(oc3ccccc32)c1=O,4,0%,-3%,0%,6%,12%
CC(C)(C)NC(=O)CC1C[C@H](C(=O)N2CCCCC2)[C@@]2(C)c3[nH]c4ccccc4c3CCN2C1=O (some centres not stated),-59*,0%,0%,-3%,3%,7%
Cc1ccc(NC(=O)Cn2c(=O)n(CCc3ccccc3)c(=O)c3c4c(sc32)CCCC4)cc1C,2,nt,nt,-1%,6%,-1%
Nc1ccc(S(=O)(=O)N2CCCN(S(=O)(=O)c3ccc4c(c3)OCCO4)CC2)cc1,nt,nt,nt,nt,1%,nt
CC(C)(C)n1ncc2c(=O)n(Cc3ccc(C#N)c(F)c3)cnc21,nt,nt,-9%,nt,nt,-3%
NS(=O)(=O)c1ccc(-c2ccc(/C=C3\NC(=S)NC3=O)o2)cc1,-4,?,-15%,-9%,nt,50µM*
COc1cccc2c1C(=O)c1c(O)c3c(c(O)c1C2=O)C[C@@](O)(C(=O)CO)C[C@@H]3O[C@H]1C[C@H](N)[C@H](O[C@@H]2CCCCO2)[C@H](C)O1,-16,nt,nt,nt,nt,nt
Cc1ccc(C)c(N2CCN(C(=O)C3CCN(S(=O)(=O)c4cccc5nsnc45)CC3)CC2)c1,-61*,2%,0%,-3%,8%,1%
O=C1C=C(NCc2ccccc2)c2ccccc2C1=O,-64*,4%,-8%,?,4%,?
O=C(O)C1Cc2ccccc2CN1C(=O)COc1ccc(Cl)cc1Cl (configuration not stated),-3,-4%,?,10%,-3%,-1%
O=C(O)c1cc(O)c2c(c1)[C@@H]([C@H]1c3cc(C(=O)O)cc(O)c3C(=O)c3c(O[C@@H]4O[C@H](CO)[C@@H](O)[C@H](O)[C@H]4O)cccc31)c1cccc(O[C@@H]3O[C@H](CO)[C@@H](O)[C@H](O)[C@H]3O)c1C2=O,-64*,?,0.067µM*,3.2µM*,nt,3.2µM*
CN(C)CC1CC/C(=C\c2ccc(O)cc2)C1=O (configuration not stated),-4,nt,nt,i,nt,56µM*
Cc1ccc(-c2nc3c(c(=O)[nH]c(=O)n3Cc3ccccc3)n2Cc2ccccc2)o1,2,-26%,-1%,i,5%,-16%
SMILES,PI4K2A block,Tb PFK block,APEX1 inh,Tb PGK inh,TDP1 block,FEN1 inhibitor
O=C(O)Cc1cccc(=O)c(O)c1C(=O)O,-4,nt,nt,13µM*,nt,?
CCCN(S(=O)(=O)c1ccccc1F)S(=O)(=O)c1ccccc1Br,-6,0%,54%,-1%,89µM*,-1%
COc1ccc(-c2ccc3c(=O)cc(-c4ccsc4)oc3c2)cn1,-1,0%,-28%,-10%,nt,50µM*
NC(=O)c1cc(N2C(=O)C=CC2=O)ccc1Cl,5,-2%,-5%,-9%,9%,4%
C[C@H]1[C@@H](OC(=O)NCc2ccccc2Cl)CC[C@@]23CCCN2C(=O)CCC[C@@H]13,5,nt,nt,nt,nt,nt
Cc1oc(-c2ccccc2)nc1CCC(=O)c1ccc(CC2SC(=O)NC2=O)cc1 (configuration not stated),0,nt,nt,nt,nt,nt
COc1ccc(/C=N\n2nnc3ccccc32)cc1,-59*,0%,12%,-22%,0%,1%
Cc1sc2cc3c(c(C(=O)c4ccccc4)[n+]2c1C)-c1cccc2cccc-3c12,5,3%,-15%,i,3%,40µM*
CCOC(=O)N1CCC(NC(=O)c2cc3c(-c4ccc(OC)c(OC)c4)nn(C)c3s2)CC1,8,0%,-1%,-5%,2%,?
O=C(OCc1ccccc1F)c1cnc(Cl)c(Cl)c1,-1,0%,14%[12.4 µM],i,89µM*,-11%
COP(=O)(OC)c1ccc(NCc2cc(O)ccc2O)cc1,-11,nt,nt,-3%,nt,79µM*
O=C(CNC(=O)c1cccc(Cl)c1)OC(C(=O)Nc1cc(C(F)(F)F)ccc1Cl)c1ccccc1 (configuration not stated),nt,nt,nt,nt,-1%,nt
Cc1cccc(NC(=O)CN2C(=O)CCSc3ccc(S(=O)(=O)N4CCOCC4)cc32)c1C,8,-16%,?,-14%,35µM*,0%
COc1ccc(-c2nc3ccccc3n2Cc2ccccc2)cc1COc1ccc(NC(C)=O)cc1,nt,nt,nt,nt,-2%,nt
COc1cccc(C2c3c(ncn(-c4ccccc4C#N)c3=N)Oc3ccc4ccccc4c32)c1 (configuration not stated),nt,nt,nt,nt,3%,nt
CC(C)CCCC(C)NCCC(C)C (configuration not stated),-1,nt,nt,nt,nt,nt
Cc1c2cc(O)c(=O)cc-2oc2cc(O)c(O)cc12,?,3.4µM*,0.79µM*,?,12%,?
COc1cc(C(=O)N/N=C/c2ccc3c(c2)c2ccccc2n3C)ccc1O,2,3%,10%,7%,6%,-24%
COc1cc(OC)c(/C=C/c2ccc3ccccc3[n+]2C)c(OC)c1,nt,nt,nt,nt,nt,25µM*
COC(=O)c1ccn(CC(=O)NC2CCCCC2)n1,-2,-14%,30µM*,-15%,28µM*,0%
COc1cccc(CN2C(=O)c3ccccc3NC2c2ccc(OC)c(COc3ccc(NC(C)=O)cc3)c2)c1 (configuration not stated),nt,nt,nt,nt,1%,nt
Oc1cc(O)cc(/C=C/c2ccc(O)c(O)c2)c1,-53*,8.5µM*,?,?,2%,-20%
c1cc2c(cc1C1=NNC(=NC3CC3)SC1)OCCO2,?,?,-4%,13µM*,5%,14%
Cn1c2ccccc2c2cc(/C=N/NC(=O)c3cc(O)cc(O)c3)ccc21,-5,-13%,13µM*,?,nt,40µM*
Nc1ncnc2c1ncn2[C@H]1C[C@H](O)[C@@H](CO)O1,?,-2%,3%,-9%,0%,0%
CCN(CCCN(C)C)c1ccc(/C=C/c2ccnc3ccccc23)cc1,nt,nt,nt,nt,nt,50µM*
COc1cc(OC)nc(O[C@H](C(=O)O)C(OC)(c2ccccc2)c2ccccc2)n1,1,nt,nt,nt,nt,nt
Cc1n[nH]c(=S)n(NC(=O)CC(=O)Nn2c(=S)[nH]nc(C)c2=O)c1=O,5,24%,-1%,-9%,5%,15%
COc1ccc(N2C3=C(CC4=C2CCCC4=O)C(=O)CCC3)cc1,-56*,-17%,-1%,-16%,8%,13%
